Assay results taken from ChEMBL document CHEMBL1157539, “Thousands of chemical starting points for antimalarial lead identification” (Nature, 2010).
Where “and” joins values, the source holds several entries; their conditions need not be identical. Equal entries are not always repeated.

Legend:
Assay type in all cases: functional
Plasmodium falciparum [1] = test: GSK_TCMDC: Inhibition of Plasmodium falciparum 3D7 in whole red blood cells, using parasite LDH activity as an index of growth. Test compounds present at 2uM
Plasmodium falciparum [2] = test: GSK_TCMDC: Inhibition of Plasmodium falciparum Dd2 in whole red blood cells, using parasite LDH activity as an index of growth. Test compounds present at 2uM
HepG2 = test: GSK_TCMDC: Percent inhibition of human HepG2 cell line. Test compounds present at 10uM.

| Compound | Inhibition (Plasmodium falciparum [1]) | Inhibition (Plasmodium falciparum [2]) | Inhibition (HepG2) |
| --- | --- | --- | --- |
| Cn1cc(CN2CCC(CCOC(c3ccccc3)c3ccccc3)CC2)cn1 | 99% | 100% | 27% |
| CC[C@H]1CN2CC[C@@H]1C[C@H]2[C@H](O)c1ccnc2ccc(OC)cc12 | 100% | 61% | 0% |
| CCN(Cc1ccccc1)CC(O)c1ccc(Cl)c(Cl)c1.Cl (stereo not given) | 96% | 71% | 2% |
| CC(Cc1ccc(OCc2ccccc2)cc1)NCC(O)c1cccc(Cl)c1 (stereo not given) | 99% | 99% | 50% |
| CC[C@H]1CN2CC[C@H]1C[C@H]2[C@H](O)c1cc(-c2ccc(F)cc2)nc2ccc(OC)cc12.Cl | 99% | 98% | 34% |
| COC(=O)c1ccc(CC(C)NCC(O)c2cccc(C(F)(F)F)c2)c(Cl)c1 (stereo not given) | 99% | 98% | 0% |
| COc1ccc(-c2ccccc2)cc1NC(=S)NC1CCC(CN2CCC(c3c[nH]c4ccccc34)CC2)CC1 (stereo not given) | 100% | 98% and 95% | 27% and 51% |
| CN(c1cc(NC(=O)c2ccc(F)cc2)ccn1)C1CCN(Cc2cccc(C#N)c2)CC1.O=C(O)C(F)(F)F | 97% | 83% | 73% |
| CCN(CC)CCN1C(=O)C(O)(c2ccccc2Cl)c2c1cc(C#N)cc2C(F)(F)F (stereo not given) | 88% | 19% | 21% |
| Cc1ccc(-n2nc(C)c3c2NC(=O)CSC3c2ccsc2)cc1 (stereo not given) | 97% | 11% | 0% |
| Cc1ccc(C(=O)Nc2ccnc(N(C)C3CCN(Cc4cccc(O)c4)CC3)c2)cn1.O=C(O)C(F)(F)F | 90% | 1% | 0% |
| CN(C)c1cccc(CN2CC=C(c3c[nH]c4ccc(Cl)cc34)CC2)c1 | 93% | 87% | 40% |
| COc1ccccc1CNCC(O)c1cc(C(F)(F)F)ccc1C(F)(F)F (stereo not given) | 100% | 95% | 10% |
| CCOc1ccc(CN(CCc2ccc3c(c2)OCO3)Cc2cc(OC)ccc2O)cc1.O=C(O)C(=O)O | 96% | 88% | 3% |
| COC(=O)/C=C/c1ccc(CC(C)NCC(O)c2cccc(C(F)(F)F)c2)cc1.Cl (stereo not given) | 97% | 93% | 41% |
| Cc1[nH]c2ccccc2c1C1=CCN(CC2CC2C(=O)c2ccccc2)CC1 (stereo not given) | 95% | 88% | 18% |
| CC[C@H]1CN2CC[C@H]1C[C@H]2[C@H](O)c1cc(N2CCCC(C(=O)N(CC)CC)C2)nc2ccc(OC)cc12 (stereo not given in full) | 100% | 99% | 0% |
| CO/C=C(/C(=O)OC)c1ccccc1Oc1cc(Oc2ccccc2C#N)ncn1 [AZOXYSTROBIN] | 98% | 98% | 7% |
| COc1ccc(C[C@@H](C)NC[C@H](O)c2cccc(Cl)c2)cc1F | 89% | 75% | 6% |
| CN(C)CCCn1cc(C(=O)OC2CC3CCC(C2)N3C)c2cc(-c3ccccc3)ccc21.Cl (stereo not given) | 97% | 96% | 97% |

| Compound | Inhibition (Plasmodium falciparum [1]) | Inhibition (Plasmodium falciparum [2]) | Inhibition (HepG2) |
| --- | --- | --- | --- |
| CC(C)n1ncc2c(C(=O)Nc3ccc(C#N)c(Cl)c3)cc(C3CC3)nc21 | 93% | 15% | 20% |
| CC(Cc1ccc(S(=O)(=O)N(C(C)C)C(C)C)cc1)NCC(O)c1cccc(C(F)(F)F)c1.Cl (stereo not given) | 96% | 93% | 21% |
| COc1ccc2[nH]cc(C3CCN(Cc4ccc(NC(=O)c5ccc(-c6ccccc6)cc5)cc4)CC3)c2c1 | 100% | 72% | 24% |
| Cc1nc(C)c(-c2ccc(Oc3ccc(OC(F)(F)F)cc3)cc2)c(OC(=O)N(CCNC(C)C)C(C)C)c1Br.Cl | 98% | 97% | 35% |
| O=C(/C=C/c1c(Cl)cccc1Cl)NC1CCC(CN2CCC(c3c[nH]c4ccccc34)CC2)CC1 (stereo not given) | 93% and 100% | 21% and 42% | 54% and 39% |
| CCCCCC(C)C(C)c1cc(O)c2c3c(c(=O)oc2c1)CN(Cc1ccccc1)CC3.Cl (stereo not given) | 99% | 47% | 4% |
| COCCNCc1cccc(-c2cccc(CN(C(=O)Nc3ccccc3)C3CCN(Cc4ccccc4)CC3)c2)c1.O=C(O)C(F)(F)F | 100% | 65% | 28% |
| COC(=O)c1ccc(CC(C)NCC(O)c2cccc(Br)c2)cc1 (stereo not given) | 99% | 88% | 0% |
| COc1ccc(OC)c(CNCC(O)c2cc(C(F)(F)F)cc(C(F)(F)F)c2)c1 (stereo not given) | 92% | 100% | 7% |
| C=Cc1cc(OC)c2c(c1)c(=O)oc1c2cc(OC)c2c(O)ccc([C@H]3O[C@H]([C@H](C)O)[C@H](O)[C@H]3O)c21 | 95% | 41% | 33% |
| CCC1CN2CCc3cc(OC)c(OC)cc3C2CC1CC1NCCc2c1[nH]c1ccc(O)cc21 (stereo not given) | 99% | 100% | 45% |
| Oc1ccc(Cl)cc1CN1CCC(CCOC(c2ccccc2)c2ccccc2)CC1 | 98% | 99% | 14% |
| O=C(/C=C/c1cccc(F)c1)NC1CCC(CN2CCC(c3c[nH]c4ccccc34)CC2)CC1 (stereo not given) | 99% and 98% | 28% and 31% | 39% and 35% |
| Cl.c1ccc2c(NCCCCCCNc3c4c(nc5ccccc35)CCCC4)c3c(nc2c1)CCCC3 | 100% | 51% | 90% |
| CC[C@H]1CN2CC[C@@H]1C[C@H]2[C@H](O)c1cc(N2CCC(CO)CC2)nc2ccc(OC)cc12 | 99% | 99% | 4% |
| Cc1[nH]c2ccc(O)cc2c1C1CCN(CC2CCN(C(=O)/C=C/c3ccc(Cl)c(Cl)c3)CC2)CC1 | 99% | 99% | 23% |
| COC(=O)c1ccc(CC(C)NCC(O)c2cccc3ccccc23)cc1 (stereo not given) | 96% | 82% | 3% |
| COCCSc1ccc(CC(C)NCC(O)c2cccc(Cl)c2)cc1.Cl (stereo not given) | 97% | 73% | 2% |
| COc1nc(N)ncc1C(=O)NC1CN2CCC1CC2 (stereo not given) | 92% | 0% | 26% |
| CN1CCC(O)(c2ccc(Br)cc2)C(C(O)c2ccc(Br)cc2)C1.CS(=O)(=O)O (stereo not given) | 98% | 99% | 28% |

| Compound | Inhibition (Plasmodium falciparum [1]) | Inhibition (Plasmodium falciparum [2]) | Inhibition (HepG2) |
| --- | --- | --- | --- |
| Cc1[nH]c2ccccc2c1C1=CCN(CCN2CCOc3c(Br)cccc3C2=O)CC1 | 97% | 76% | 15% |
| O=C(NC1CCN(CC2(c3ccc(Cl)cc3)CCC2)CC1)c1cc[nH]n1 | 96% | 43% | 0% |
| Cc1cc(NC(=O)[C@H](CC(C)C)Nc2ccc(C#N)c3ccccc23)ccc1F.O=C(O)C(F)(F)F | 95% | 88% | 35% |
| CC[C@H]1CN2CC[C@H]1C[C@H]2[C@H](O)c1cc(/C=C/c2ccc(F)cc2)nc2ccc(OC)cc12.Cl | 99% | 99% | 55% |
| CSc1nccc(-c2ccc(S(=O)(=O)NC3CCC(CN4CCC(c5c[nH]c6ccccc56)CC4)CC3)s2)n1 (stereo not given) | 100% | 33% and 67% | 61% and 36% |
| O=C(/C=C/c1ccc(C(F)(F)F)cc1)NC1CCC(CN2CCC(c3c[nH]c4ccccc34)CC2)CC1 (stereo not given) | 100% and 98% | 100% and 97% | 73% and 42% |
| O=C(NC1CCC(CN2CCC(c3c[nH]c4ccccc34)CC2)CC1)c1csc(-c2cccc(Cl)c2Cl)n1 (stereo not given) | 99% | 41% | 34% |
| COc1ccc(CN(C2CC2)C(C)C(=O)c2[nH]c(C)c(C(C)=O)c2C)cc1 (stereo not given) | 98% | 64% | 40% |
| Cc1cccc2[nH]cc(C3CCN(CC4CCC(NC(=O)/C=C/c5ccc(Cl)c(Cl)c5)CC4)CC3)c12.Cl (stereo not given) | 100% | 97% | 88% |
| COC(=O)c1ccc(CC(C)NCC(O)c2cccc(C(F)(F)F)c2)cc1C (stereo not given) | 93% | 74% | 6% |
| O=C(/C=C/C=C/c1ccccc1)NC1CCC(CN2CCC(c3c[nH]c4ccccc34)CC2)CC1 (stereo not given) | 100% | 66% | 49% |
| COc1ccc(F)cc1-c1csc(N(c2ccc(F)cc2)C2CCNCC2)n1.O=C(O)C(F)(F)F | 94% | 0% | 15% |
| COc1cccc(CC(C)NCC(O)c2cccc(Cl)c2)c1.Cl (stereo not given) | 85% | 76% | 7% |
| CCCCNC(c1ccc(Cl)cc1)C(O)c1ccc(Cl)cc1.Cl (stereo not given) | 99% | 98% | 13% |
| COCC(=O)N(Cc1ccccc1-c1ccc(CNCCc2ccccc2)cc1)C1CCN(Cc2ccccc2)CC1.O=C(O)C(F)(F)F | 94% | 86% | 39% |
| Cc1cc(NC(=O)[C@@H](Nc2ccc(C#N)c3ccccc23)C2CCCCC2)ccc1F.O=C(O)C(F)(F)F | 95% | 83% | 10% |
| CCCCCSc1cc(O)c(C(CNC)C(C)C)cc1OC.O=C(O)/C=C\C(=O)O (stereo not given) | 100% | 99% | 5% |
| CN(Cc1ccccc1)C1CCN(CCc2c[nH]c3ccc(F)cc23)CC1.O=C(O)C(F)(F)F | 100% | 91% | 28% |
| Cc1cccc(C(=O)Nc2ccnc(N(C)C3CCN(Cc4cccc(O)c4)CC3)c2)c1.O=C(O)C(F)(F)F | 89% | 62% | 5% |
| CCN1CC=C(c2c[nH]c3ccccc23)CC1 | 84% | 58% | 27% |
